Reference: PubChem BioAssay (Tox21)
Inconclusive results are not listed. A call without a number means that no potency is given here. Active and inactive are the calls of the source. Unless noted, calls come from the whole dose curve.

Test: qHTS assay to identify small molecule antagonists of the sonic hedgehog signaling (Shh) pathway - cell viability counter screen (AID 1259367; active = well fitted cell-killing curve with a large enough effect in the repeat runs; note: nearly all actives have a fitted effect of over 55% in size)
Details: NIH/3T3 Gli1-Luc viability, CellTiter-Fluor, 24 h; series mostly up to 92.4 µM
How it was run: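 NIH/3T3-derived Gli1-Luc reporter cells (2,000 per well) rested 4 hr at 37 C, then received DMSO compounds plus conditioned medium. After 23 hr of treatment, CellTiter-Fluor was added for 1 hr at 37C and fluorescence read.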

SMILES | Potency
CCCCCCCCCCCCCCCC(=O)NCCO | inactive
C=C(C)[C@@H]1CC[C@@H](C)C[C@@H]1O | inactive
CCOC(=O)C(=O)c1csc(NC=O)n1 | inactive
CCC(CO)CO | inactive
Nc1nc(=O)n([C@@H]2O[C@H](CO)[C@@H](O)[C@@H]2F)cc1I | inactive
COc1ccc(N=Nc2cc(C)c(N=Nc3ccc(S(=O)(=O)O)cc3)cc2OC)cc1 | inactive
OC(CCN1CCCCC1)(c1ccccc1)c1ccccc1 | inactive
Cc1nc(C)nc(N2C[C@@H](C)N(c3ccnc([C@@H](C)O)n3)[C@@H](C)C2)n1 | inactive
O=C(CN1CCN(Cc2ccc3c(c2)OCO3)CC1)N1c2ccccc2Sc2ccccc21 | inactive
NS(=O)(=O)c1ccc(Cl)c(S(N)(=O)=O)c1 | inactive
C1=C\CC/C=C\CC/1 | inactive
CCCCCC1CCCC(=O)O1 (configuration not stated) | inactive
O=C(Oc1ccccc1C(=O)O)c1ccccc1O | inactive
NC(=O)NNC(N)=O | inactive
CCCCC(C)C(=O)O (configuration not stated) | inactive
CCCCCCCCCCCCCCCCCCN(C)C | inactive
COc1cc2c3cc1Oc1cc(ccc1O)C[C@@H]1c4c(cc(OC)c(O)c4Oc4ccc(cc4)C[C@@H]3N(C)CC2)CC[N+]1(C)C | inactive
O=C(/C=C/c1ccccc1)NCCO | inactive
CCC(C)(CCC(C)C)C(=O)[O-].CCC(C)(CCC(C)C)C(=O)[O-].[Zn+2] (configuration not stated) | inactive
C=CCOc1c(Br)cc(C(C)(C)c2cc(Br)c(OCC=C)c(Br)c2)cc1Br | inactive
SCCSCCS | inactive
CN(C)CCCNCCC#N | inactive
FC(F)(F)/C(=N\OCC1OCCO1)c1ccc(Cl)cc1 | inactive
Cc1ccccc1OCC1CO1 (configuration not stated) | inactive
CCCCCCCC[Si](OCC)(OCC)OCC | inactive
CC(C)COC(=O)CC(C(=O)OCC(C)C)S(=O)(=O)O (configuration not stated) | inactive
Cc1ncc([N+](=O)[O-])n1CC(O)CCl (configuration not stated) | inactive
CO[Si](CCCCl)(OC)OC | inactive

Test: qHTS assay to identify small molecule agonists of the sonic hedgehog signaling (Shh) pathway (AID 1259368);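 note: NIH/3T3-derived 3T3Gli1-Luc cells carrying a stable Gli1-driven firefly luciferase reporter; nearly all actives have a fitted effect of over 15% in size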
Details: NIH/3T3 Gli1-Luc reporter, luciferase, 24 h, stronger effect = higher value; series mostly up to 92.4 µM
How it was run: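 NIH/3T3-derived 3T3Gli1-Luc cells with stably integrated Gli1-driven firefly luciferase, 2,000 cells/well, compounds added after 4 hr. Incubated 24 hr at 37C, 5% CO2; luminescence read after 30 min with luciferase reagent at room temperature.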

SMILES | outcome | activity change
CCCCCCCCCCCCCCCC(=O)NCCO | inactive | 
C=COCCOCCOC=C | inactive | 
C=C(C)[C@@H]1CC[C@@H](C)C[C@@H]1O | inactive | 
O=C(O)CCNC(=O)c1ccccc1 | inactive | 
CCOC(=O)C(=O)c1csc(NC=O)n1 | inactive | 
CCC(CO)CO | inactive | 
OC(CCN1CCCCC1)(c1ccccc1)c1ccccc1 | inactive | 
Cc1nc(C)nc(N2C[C@@H](C)N(c3ccnc([C@@H](C)O)n3)[C@@H](C)C2)n1 | inactive | 
COc1ccc(NS(=O)(=O)c2ccc(N)cc2)nn1 | inactive | 
O=C(CN1CCN(Cc2ccc3c(c2)OCO3)CC1)N1c2ccccc2Sc2ccccc21 | inactive | 
C1=C\CC/C=C\CC/1 | inactive | 
CCCCCC1CCCC(=O)O1 (configuration not stated) | inactive | 
C=C(C)C(=O)OC1CC(C)CC(C)(C)C1 (configuration not stated) | inactive | 
C=C[C@@H](C)CCC=C(C)C | inactive | 
CCN(CC)C(=O)C1CN2CCc3cc(OC)c(OC)cc3C2CC1OC(C)=O (configuration not stated) | inactive | 
O=C(Oc1ccccc1C(=O)O)c1ccccc1O | inactive | 
NC(=O)NNC(N)=O | inactive | 

SMILES | outcome | activity change
C=CCCCCCCCCCCC |  | 0.0597% [at 8.39 µM] (inactive)
CCCCC(C)C(=O)O (configuration not stated) | inactive | 
CCCCCCCCCCCCCCCCCCN(C)C | inactive | 
COc1cc2c3cc1Oc1cc(ccc1O)C[C@@H]1c4c(cc(OC)c(O)c4Oc4ccc(cc4)C[C@@H]3N(C)CC2)CC[N+]1(C)C | inactive | 
O=C(/C=C/c1ccccc1)NCCO | inactive | 
CCC(C)(CCC(C)C)C(=O)[O-].CCC(C)(CCC(C)C)C(=O)[O-].[Zn+2] (configuration not stated) | inactive | 
CCc1nccnc1C | inactive | 
C=CCOc1c(Br)cc(C(C)(C)c2cc(Br)c(OCC=C)c(Br)c2)cc1Br | inactive | 
SCCSCCS | inactive | 
CN(C)CCCNCCC#N | inactive | 
FC(F)(F)/C(=N\OCC1OCCO1)c1ccc(Cl)cc1 | inactive | 
FC(F)(F)c1ccc(Cl)cc1Cl | inactive | 
Cc1ccccc1OCC1CO1 (configuration not stated) | inactive | 
C[C@H](CCC(=O)O)[C@H]1CC[C@H]2[C@@H]3[C@H](O)C[C@@H]4C[C@H](O)CC[C@]4(C)[C@H]3C[C@H](O)[C@]12C | inactive | 
CC(C)COC(=O)CC(C(=O)OCC(C)C)S(=O)(=O)O (configuration not stated) | inactive | 
Cc1ncc([N+](=O)[O-])n1CC(O)CCl (configuration not stated) | inactive | 
CO[Si](CCCCl)(OC)OC | inactive | 
